# According to PubChem BioAssay (NCI):
# About 79,000 compounds went through this panel and 15% of them were active in at least one assay; those are over-represented in the sample as a whole. A number with no mark means an inactive call. Active and inactive are the calls of the source. Cut-off read from the data, not from the text of the source: active = growth inhibition above about 70%; inactive = the rest.
# Key:
# [1] = NCI Yeast Anticancer Drug Screen. Data for the rad50 strain (AID 155);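 note: 0% = growth of vehicle-only cultures of the same strain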; settings: S. cerevisiae rad50 strain growth inhibition; at 50.0 µM; stronger effect = higher value
# Outline: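 Genetically altered yeast (DNA repair pathway); compound treatment; growth inhibition vs vehicle ctrl.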
# [2] = NCI Yeast Anticancer Drug Screen. Data for the mec2-1 strain (AID 157); settings: S. cerevisiae mec2-1 strain, at 50.0 µM, stronger effect = higher value
# Outline: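 Compounds were applied to mec2-1 yeast cells. Their growth was then compared with that of vehicle-treated cultures to give growth inhibition.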
# [3] = NCI Yeast Anticancer Drug Screen. Data for the sgs1 mgt1 strain (AID 161);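 note: 0% = growth of cultures given vehicle only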; settings: S. cerevisiae sgs1 mgt1 strain, at 50.0 µM, stronger effect = higher value
# Outline: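 Yeast cells carrying a defined DNA-repair defect were exposed to test compounds. Growth inhibition was measured relative to vehicle-treated controls.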
# [4] = NCI Yeast Anticancer Drug Screen. Data for the cln2 rad14 strain (AID 165);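 note: 0% = growth equal to vehicle treated cultures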; settings: S. cerevisiae cln2 rad14 strain, at 50.0 µM, stronger effect = higher value
# Outline: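 Strain: cln2 rad14 yeast, altered in cell cycle control and DNA damage repair. Read-out: growth inhibition vs vehicle.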
# [5] = NCI Yeast Anticancer Drug Screen. Data for the bub3 strain (AID 167); settings: S. cerevisiae bub3 mutant strain, at 50.0 µM, stronger effect = higher value
# Outline: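 Yeast carrying a defined mutation is treated with each compound, and growth is compared with that of vehicle-exposed cells to give inhibition.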
# [6] = NCI Yeast Anticancer Drug Screen. Data for the mlh1 rad18 strain (AID 175); settings: S. cerevisiae mlh1 rad18 strain growth inhibition; at 50.0 µM; stronger effect = higher value
# Outline: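 A repair-deficient yeast strain is exposed to test compound, and growth is scored relative to vehicle-treated controls.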
SMILES,growth inhibition [1],growth inhibition [2],growth inhibition [3],growth inhibition [4],growth inhibition [5],growth inhibition [6]
O=C1c2c(O)cc(O)cc2OC(c2ccc(O)c(O)c2)C1O (centres undefined),9.55%,-23.6%,11.2%,-0.65%,-9.05%,-18.7%
CCCCC1C(=O)N(c2ccc(S(=O)(=O)Nc3ccccn3)cc2)N(c2ccc(O)c(C(=O)O)c2)C1=O (centres undefined),21.8%,23.7%,6.7%,23.2%,,8.85%
CNC(=O)c1cccnc1,-5.35%,-26%,-20.6%,6.7%,-12.2%,-8.35%
COC(=O)C1CCC(=O)N1CN(C(C)=O)c1cccc(O)c1 (centres undefined),5.8%,3.3%,0.2%,9.75%,,-52.3%
CC1OC23CCCCC2C(C#N)(C#N)C1(C#N)C(=N)O3 (centres undefined),3.65%,9.5%,-36%,-22.9%,-35%,2.95%
Clc1c(Cl)c(Cl)c2nn(C3CCCO3)nc2c1Cl (centres undefined),15.3%,3.2%,-5.9%,-17.1%,,-45.6%
COc1cc2c(cc1C1COc3cc4occc4cc3C1=O)OCO2 (centres undefined),5.15%,-33.8%,4.05%,6.8%,-4.45%,-25.6%
COC(=O)C(=O)C(C(=O)C(=O)Nc1ccc(Cl)c(Cl)c1)c1nc2ccc(C(=O)c3ccccc3)cc2[nH]c1=O (centres undefined),6.8%,-9.65%,-15.1%,5.95%,-3.05%,4.95%
NC(=S)NS(=O)(=O)c1ccc(N)cc1,-24.6%,-38.2%,-6%,4.35%,-16.4%,8.3%
CCCCCCCCCCCCC/C=C/[C@H]1[C@@H](C(=O)OC)N1S(=O)c1ccc(C)cc1 (some centres undefined),-15.1%,-27.6%,1.25%,-13.1%,-10.5%,-43.5%
COc1cc2c(c3c1c(=O)c1ccccc1n3C)C=C([N+](=O)[O-])C(C)(C)O2,1.4%,-32.8%,16.6%,6.95%,,-25.3%
C=C1CC2(C)CCC(OC(=O)C3(C)OC3C)C(C)(OC(C)=O)C2CC1=C(C)C (centres undefined),7.7%,-36.8%,7.55%,16.2%,,-55%
CNc1nc2c(C)ccc3[nH]c(N(C)C)nc3c-2n1,14.2%,-32.8%,11.3%,8.1%,,-10.9%
CC(=O)c1ccc(NC(=O)/C(CC(=O)/C=C/c2ccccc2)=N/NC(N)=S)cc1,37.1%,-32.4%,23.9%,16.3%,35.1%,9.65%
CNC(=S)c1nnsc1N,1.7%,-0.8%,21.6%,-2.45%,6.3%,-0.4%
O=C1NC(N/N=C\c2ccccc2)=N/C1=C/c1ccccc1,-2.9%,5.2%,-0.1%,2.25%,,-26.5%
C1CCCCNCCC1,-22.8%,-22.2%,-56.5%,-3.4%,,-27.3%
O=C(O)COc1cc(-c2ccccc2F)nc2cc3c(cc12)OCO3,34.1%,22.5%,15.9%,7.9%,-3.15%,-18.1%
O[C@H]1[C@H](O)[C@@H](Cn2nnc(-c3ccccc3)c2-c2ccccc2)OCO[C@@H]1Cn1nnc(-c2ccccc2)c1-c1ccccc1,53.3%,31%,13.4%,50.9%,,29.1%
NC(Cc1ccc(S(=O)(=O)O)cc1)C(=O)NC(Cc1ccc(S(=O)(=O)O)cc1)C(=O)NC(Cc1ccc(S(=O)(=O)O)cc1)C(=O)NC(Cc1ccc(S(=O)(=O)O)cc1)C(=O)O (centres undefined),-6.5%,5.65%,5.2%,-2.3%,5.85%,8.85%

SMILES,growth inhibition [1],growth inhibition [2],growth inhibition [3],growth inhibition [4],growth inhibition [5],growth inhibition [6]
COc1ccc2c(C)cc(N/N=C/c3ccc(C)s3)nc2c1,-23.4%,-26.5%,-19.4%,9.05%,-39.1%,-12.1%
CCN(CC)C(=O)c1cccnc1,0.8%,-46.9%,-33%,14.2%,,18.6%
CSc1nc(Br)nc2ncn(C3CC(Oc4ccc(C)cc4)C(COc4ccc(C)cc4)O3)c12 (centres undefined),16.7%,1.7%,12.4%,0.7%,,-4.75%
Cn1c2c(c3ccccc3c1=O)C(=O)c1ccccc1-2,43%,-14.2%,9.3%,26.1%,,-23.7%
CC1C2(C)OC(=N)C(C#N)(C(c3cccc([N+](=O)[O-])c3)O2)C1(C#N)C#N (centres undefined),8.15%,1.55%,-13.6%,0.15%,,-9.1%
CC(C)C1OC(N)=C(C#N)C1(C#N)C#N (centres undefined),8.9%,27%,-7.35%,-11.8%,,-38.6%
CC(=N\N=C\c1ccccn1)/C(C)=N/N=C/c1ccccn1,7.8%,10.3%,-4.4%,30.6%,-14.2%,-53.3%
CC(C)=CCc1cc(C2COc3cc4c(c(O)c3C2=O)C=CC(C)(C)O4)c(O)cc1O (centres undefined),91.3% (active),93% (active),92% (active),90.9% (active),91.6% (active),88% (active)
C[C@@H]1C[C@](O)([C@@H](C)Cl)C(=O)O[C@@H]2CCN3CC=C(COC(=O)[C@]1(C)O)[C@H]23,-14.2%,-16.1%,-7.95%,-11.1%,5.7%,-30.6%
CC1CC(C(=O)OC2OC(COC3OC(CO)C(OC4OC(C)C(O)C(O)C4O)C(O)C3O)C(O)C(O)C2O)C2CCC3(C)C(=CCC4(C)C3CCC3C(C)(CO)C(O)C(O)CC34C)C2C1C (centres undefined),60.1%,68.1%,72.8% (active),26.8%,,24.4%
C[C@@H]1CC[C@H]2C(C)(C)[C@H]3C[C@@]12CC[C@@]3(C)O,21.9%,-16.9%,12.8%,14.1%,11.8%,-18.6%
C=C(C)C(=O)OC1CC2(C)OC(=CC2=O)C(C)CC2OC(=O)C(=C)C12 (centres undefined),13.1%,18.1%,29%,25.2%,,-34.6%
CC1CC(=O)N(N(C)C)C(C#N)(C#N)C1(C#N)C#N (centres undefined),24.4%,30.6%,11.2%,17.5%,0.8%,80.5% (active)
O=C(O)CCCC(=O)Nn1c(Cc2ccc(Cl)cc2)n[nH]c1=O,7.75%,-13.1%,34.5%,-6.3%,-7.15%,-1.85%
C=C(C)C1CC2(C)C(C)CC(OC(=O)/C(C)=C\C)CC2C(OC(=O)/C(C)=C\C)C1O (centres undefined),31.2%,-9.65%,31.2%,-9.6%,-1%,-12.9%
CC(C)=CCc1c(OC(=O)c2c(C)cc(O)cc2O)cc(CO)c(CO)c1O,5.1%,11.4%,30.4%,5.95%,8.65%,-54.9%
CCCCCC(O)(CCCCC)CCCCCCCCC1=C(O)c2ccccc2C(=O)C1=O,-17.7%,-18.6%,-0.15%,5.75%,1%,-79.2%
Cc1cc2nn(C3CCCO3)nc2cc1C (centres undefined),-10.6%,-23.5%,-21.8%,-15.3%,-3.8%,-36.4%
O=C(Cc1nc2ccc(C(=O)c3ccccc3)cc2[nH]c1=O)C(=O)Nc1ccccc1[N+](=O)[O-],2.75%,-15.6%,7.75%,9.35%,6.15%,12.3%
C=CC1=C(C)C2=NC1=CC1=NC(=C(CC)/C1=C\O)C=C1N=C3C(=C1C)C(=O)[C@H](C(=O)OC)C3=C1NC(=C2)[C@@H](C)[C@@H]1CCC(=O)O,-19.7%,0.7%,4.1%,9.15%,-4.35%,-15.9%
